# The panel holds about 79,000 compounds, 15% with a hit somewhere; the sample as a whole holds those more often. Activity calls are given as the source filed them. No stated cut-off is given here; in the data, active means growth inhibition above about 70%; inactive means the rest.
# Assay: NCI Yeast Anticancer Drug Screen. Data for the bub3 strain (AID 167)
# Conditions: S. cerevisiae bub3 mutant strain, at 50.0 µM, hits give high values
# Method in brief: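 Whole-cell yeast assay. The mutant strain was incubated with compounds, and growth inhibition was determined by comparison with vehicle-treated cells.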
row,SMILES,growth inhibition
1,N=C(N)SCCC(=O)O,17.4% (inactive)
2,CCOC(=O)/C=C(\C)c1ccc(OC)cc1,-8.7% (inactive)
3,O=c1/c(=C/c2cccc([N+](=O)[O-])c2)sc2nc3ccccc3n12,-10.1% (inactive)
4,Nc1cc(C(=O)O)cc2ccccc12,-2.95% (inactive)
5,CNC(=O)CN(CC(N)=O)C(=O)NC,-23% (inactive)
6,Cc1cccc(C(=O)N(C)C)c1,4% (inactive)
7,CC(=O)Oc1c(C)cc2c(c1C)C(C)(C)CN2C(=O)C(C)(C)C,-1.3% (inactive)
8,c1ccc(-c2cc3c(nn2)[nH]c2ccccc23)cc1,-15.8% (inactive)
9,CCOC(=O)c1cc2ccccc2nc1N,-17.1% (inactive)
10,O=C1c2ccccc2C(O)(C#Cc2ccccc2)c2c1c(-c1ccccc1)c1ccccc1c2-c1ccccc1 (stereo not given),-8.3% (inactive)
11,CC(=O)Nc1cc(Cl)cc2[nH]c(C)nc12,12.8% (inactive)
12,O=[N+]([O-])c1ccccc1N=Nc1c(O)[nH]c2c(Cl)cc(Cl)cc12,-45.4% (inactive)
13,N#CCc1c(Cl)ccc(Cl)c1Cl,58.8% (inactive)
14,COc1ccccc1NCS(=O)(=O)O,11.2% (inactive)
15,CCCCCCCCCCCC(=O)N/N=C(\C)c1cccc2ccccc12,43.8% (inactive)
16,C/C=C/c1nc2c(c(=O)n(C)c(=O)n2C)n1C,0.95% (inactive)
17,Cn1cc(S(C)=O)c(=O)c2ccccc21 (stereo not given),8.3% (inactive)
18,S=C(S)N1CCN(c2ccc(Cl)c(Cl)c2)CC1,8.1% (inactive)
19,COCC(=O)Nc1ccccc1,6.8% (inactive)
20,C=C1C(=O)O[C@H]2[C@H]1CC(=O)/C(C)=C/CC[C@@]1(C)O[C@@H]21,25.6% (inactive)

row,SMILES,growth inhibition
1,CCCCNC(=O)OCC,-0.35% (inactive)
2,Cc1cc(N)cc(C)n1,11.7% (inactive)
3,CCCCCC(CCCC)OC(=O)Nc1ccccc1 (stereo not given),-1.15% (inactive)
4,C=CCOC(=O)C(C)OC(=O)/C(Cl)=C/C(=O)O (stereo not given),10.5% (inactive)
5,Nc1ccc(P(=O)(O)c2ccc(N)cc2Br)c(Br)c1,-4% (inactive)
6,COc1ccc(-c2nnc(Cl)o2)cc1,-21.1% (inactive)
7,O=C(CN1C(=O)c2ccccc2C1=O)OCC(=O)c1ccccc1,12.9% (inactive)
8,CCC(=O)C(CC)c1ccccc1OC (stereo not given),5.45% (inactive)
9,Cc1ccc2nc(C(O)C(O)C(O)CO)[nH]c2c1 (stereo not given),-25.7% (inactive)
10,CC(=O)Oc1ccc2c(c1)CCC1C2CCC2(C)CC(OC(C)=O)CC12 (stereo not given),0.8% (inactive)
11,Cc1ccc(C(=O)N(Cc2ccccc2)Cc2ccccc2)cc1N=NN(C)C,-31.4% (inactive)
12,CC1CCCC(=O)CCC1,10.8% (inactive)
13,CCCCCCC(C(=O)O)C(=O)O,1.15% (inactive)
14,CN1CCC/C1=N\c1ncn[nH]1,-8.5% (inactive)
15,Cc1cccc2c1CCC21OC(=O)c2c1cc(F)c1ccccc21 (stereo not given),14.5% (inactive)
16,Cc1c2ccccc2nc(CSCC(O)CO)[n+]1[O-] (stereo not given),14.4% (inactive)
17,O=C1CC2CCCCC2=C1O (stereo not given),-3.1% (inactive)
18,CC1C2(C)OCC(C#N)(C(=N)O2)C1(C#N)C#N (stereo not given),-40% (inactive)
19,N#CCCN(CCC#N)c1ccc(/C=C2\N=C(c3cc([N+](=O)[O-])ccc3Cl)OC2=O)cc1,4.85% (inactive)
20,C1CCN(c2nn[nH]n2)CC1,12.4% (inactive)

# Assay: NCI Yeast Anticancer Drug Screen. Data for the mlh1 rad18 strain (AID 175)
# Conditions: S. cerevisiae mlh1 rad18 strain growth inhibition; at 50.0 µM; hits give high values
# Method in brief: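 Read-out is yeast growth inhibition, calculated against vehicle-only controls. The compound was applied to a strain engineered with DNA damage repair alterations.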
row,SMILES,growth inhibition
1,N=C(N)SCCC(=O)O,-56.6% (inactive)
2,CCOC(=O)/C=C(\C)c1ccc(OC)cc1,11.8% (inactive)
3,O=c1/c(=C/c2cccc([N+](=O)[O-])c2)sc2nc3ccccc3n12,-12.7% (inactive)
4,Nc1cc(C(=O)O)cc2ccccc12,26.6% (inactive)
5,CNC(=O)CN(CC(N)=O)C(=O)NC,-35% (inactive)
6,Cc1cccc(C(=O)N(C)C)c1,3.75% (inactive)
7,CC(=O)Oc1c(C)cc2c(c1C)C(C)(C)CN2C(=O)C(C)(C)C,7.9% (inactive)
8,c1ccc(-c2cc3c(nn2)[nH]c2ccccc23)cc1,8.9% (inactive)
9,CCOC(=O)c1cc2ccccc2nc1N,1.1% (inactive)
10,O=C1c2ccccc2C(O)(C#Cc2ccccc2)c2c1c(-c1ccccc1)c1ccccc1c2-c1ccccc1 (stereo not given),10.4% (inactive)
11,CC(=O)Nc1cc(Cl)cc2[nH]c(C)nc12,37.4% (inactive)
12,O=[N+]([O-])c1ccccc1N=Nc1c(O)[nH]c2c(Cl)cc(Cl)cc12,-47.4% (inactive)
13,N#CCc1c(Cl)ccc(Cl)c1Cl,39.5% (inactive)
14,COc1ccccc1NCS(=O)(=O)O,-8.1% (inactive)
15,CCCCCCCCCCCC(=O)N/N=C(\C)c1cccc2ccccc12,84.2% (active)
16,C/C=C/c1nc2c(c(=O)n(C)c(=O)n2C)n1C,7% (inactive)
17,Cn1cc(S(C)=O)c(=O)c2ccccc21 (stereo not given),-2.35% (inactive)
18,S=C(S)N1CCN(c2ccc(Cl)c(Cl)c2)CC1,57.6% (inactive)
19,COCC(=O)Nc1ccccc1,-6% (inactive)
20,C=C1C(=O)O[C@H]2[C@H]1CC(=O)/C(C)=C/CC[C@@]1(C)O[C@@H]21,7% (inactive)

row,SMILES,growth inhibition
1,CCCCNC(=O)OCC,5.9% (inactive)
2,Cc1cc(N)cc(C)n1,11.7% (inactive)
3,CCCCCC(CCCC)OC(=O)Nc1ccccc1 (stereo not given),4.6% (inactive)
4,C=CCOC(=O)C(C)OC(=O)/C(Cl)=C/C(=O)O (stereo not given),6.15% (inactive)
5,Nc1ccc(P(=O)(O)c2ccc(N)cc2Br)c(Br)c1,-6.8% (inactive)
6,COc1ccc(-c2nnc(Cl)o2)cc1,-0.5% (inactive)
7,O=C(CN1C(=O)c2ccccc2C1=O)OCC(=O)c1ccccc1,4.4% (inactive)
8,CCC(=O)C(CC)c1ccccc1OC (stereo not given),15% (inactive)
9,Cc1ccc2nc(C(O)C(O)C(O)CO)[nH]c2c1 (stereo not given),-12.7% (inactive)
10,CC(=O)Oc1ccc2c(c1)CCC1C2CCC2(C)CC(OC(C)=O)CC12 (stereo not given),-21.8% (inactive)
11,Cc1ccc(C(=O)N(Cc2ccccc2)Cc2ccccc2)cc1N=NN(C)C,-22.2% (inactive)
12,CC1CCCC(=O)CCC1,2.55% (inactive)
13,CCCCCCC(C(=O)O)C(=O)O,-5.6% (inactive)
14,CN1CCC/C1=N\c1ncn[nH]1,-2.85% (inactive)
15,Cc1cccc2c1CCC21OC(=O)c2c1cc(F)c1ccccc21 (stereo not given),4.35% (inactive)
16,Cc1c2ccccc2nc(CSCC(O)CO)[n+]1[O-] (stereo not given),6.85% (inactive)
17,O=C1CC2CCCCC2=C1O (stereo not given),13.8% (inactive)
18,CC1C2(C)OCC(C#N)(C(=N)O2)C1(C#N)C#N (stereo not given),3.65% (inactive)
19,N#CCCN(CCC#N)c1ccc(/C=C2\N=C(c3cc([N+](=O)[O-])ccc3Cl)OC2=O)cc1,-7.15% (inactive)
20,C1CCN(c2nn[nH]n2)CC1,0.4% (inactive)

# Reference: PubChem BioAssay (NCI)
